Assay results from PubChem BioAssay (Tox21).
Records with an inconclusive call do not appear. A call without a number means that no potency is given here. A number with no mark means an inactive call. The source made the active and inactive calls. Calls follow the shape of the dose curve; as a rule, active = well fitted activation curve with a large enough effect in the signal ratio in the repeat runs (not every such curve was filed as active); inconclusive = weak or mixed curves, or effect the other way; inactive = flat fitted curve, though single readings scatter; the % refers to the signal ratio.

Assay: qHTS assay to identify small molecule agonists of the endoplasmic reticulum stress response signaling pathway (AID 1159516)
Settings: ESRE-bla HeLa, ER stress beta-lactamase reporter, 5 h; series mostly up to 61 µM
Source text: National Center for Advancing Translational Sciences [NCATS]
NIH Chemical Genomics Center [NCGC]
U.S. Environmental Protection Agency [EPA]
National Institutes of Environmental Health Sciences [NIEHS]
National Toxicology Program [NTP]
U.S. Food and Drug Administration [FDA]
Endoplasmic Reticulum (ER) plays an important role in cellular signaling, protein folding/maturation, stress response, lipid biosynthesis, calcium storage and release etc. Under stress conditions, proteins in ER misfold or unfold, and leading to the expression of ER stress responsive genes. ER stress has been associated with a variety of pathophysiological conditions such as cancer, inflammation, neurodegenerative diseases, diabetes, ischemic heart disease etc. To identify the compounds that induce ER stress response, an ER stress reporter cell line, CellSensor ESRE-bla HeLa (Life Technologies, Carlsbad, CA) containing a beta-lactamase reporter gene under control of the Endoplasmic reticulum Stress Response Element (ESRE) was used to screen Tox21 10K compound library.
Tox21 Assay Protocol Summary:
ESRE-bla HeLa cells were dispensed at 1,500 cells/6 uL of assay medium per well into black wall/clear-bottom 1536-well plates using a Multidrop Combi (ThermoFisher Scientific, Waltham, MA) dispenser. After the assay plates were incubated at 37 C and 5% CO2 for an overnight, 23 nL of compounds dissolved in DMSO, positive controls or DMSO only was transferred to the assay plate by a Pintool station (Kalypsys, San Diego, CA). The assay plates were incubated at 37 C and 5% CO2 for 5 hr. One uL of LiveBLAzer B/G FRET substrate (Life Technologies) was added using a Flying Reagent Dispenser (Aurora Discovery, San Diego, CA) and the plates were incubated at room temperature for 2 hr. Fluorescence intensity (405 nm excitation, 460 nm and 530 nm emissions) was measured using an Envision plate reader (PerkinElmer, Shelton, CT).

Which Potency does the source give for `Cc1ccc(O)c([N+](=O)[O-])c1` here?
The Potency was “inactive”.

For `CCOCCOCCOC(C)=O`, which Potency is on record?
The Potency was “inactive”.

With `COc1ccccc1N1CCN(CC(O)COc2cc(OC)c(OC)c(OC)c2)CC1` (stereo not given) as the molecule, how does the Potency read?
The Potency was “inactive”.

With `C[C@@H](CN1CC(=O)NC(=O)C1)N1CC(=O)NC(=O)C1` as the molecule, how does the Potency read?
Its Potency is “inactive”.

With `CCC(C)(C)C` as the molecule, how does the Potency read?
The Potency was “inactive”.

For `CC(C)c1cc(C(C)C)cc(C(C)C)c1`, which Potency is on record?
Its Potency is “inactive”.

For `CCCCCCCCS(=O)(=O)O`, which Potency is on record?
The Potency was “inactive”.

With `CC(C)(O)c1ccc(C(C)(C)O)cc1` as the molecule, how does the Potency read?
Its Potency is “inactive”.

Which Potency does the source give for `BrCCOc1ccccc1` here?
Its Potency is “inactive”.

Which Potency does the source give for `NC[C@H]1O[C@H](O[C@H]2[C@H](O)[C@@H](O[C@H]3O[C@H](CO)[C@@H](O)[C@H](N)[C@H]3O)[C@H](N)C[C@@H]2N)[C@H](N)[C@@H](O)[C@@H]1O` here?
Its Potency is “inactive”.

For `CCCCCCCCCCCCCC(=O)OCC`, which Potency is on record?
The Potency was “inactive”.

For `CCCOc1ccc(C(=O)OCCN(CC)CC)cc1N`, which Potency is on record?
Its Potency is “inactive”.

Which Potency does the source give for `Cc1nnc(C(=O)NC(C)(C)c2nc(C(=O)NCc3ccc(F)cc3)c(O)c(=O)n2C)o1` here?
The Potency was “inactive”.

Which Potency does the source give for `CCCCCCCCOCCC#N` here?
The Potency was “inactive”.

With `N#Cc1ccccc1C#N` as the molecule, how does the Potency read?
The Potency was “inactive”.

For `Cc1cc(O)c(Cl)cc1C`, which Potency is on record?
The Potency was “inactive”.

For `CN(C)c1ccncc1`, which Potency is on record?
Its Potency is “inactive”.

With `CCCCCCCCCCCCCCCC/C=C/C1CC(=O)OC1=O` (stereo not given) as the molecule, how does the Potency read?
Its Potency is “inactive”.

With `COC(=O)c1ccc(C(=O)O)cc1` as the molecule, how does the Potency read?
The Potency was “inactive”.

For `CCNC(=O)C(C)OC(=O)Nc1ccccc1` (stereo not given), which Potency is on record?
Its Potency is “inactive”.

With `NCC1CCC(C(=O)Oc2ccc(CCC(=O)O)cc2)CC1` (stereo not given) as the molecule, how does the Potency read?
Its Potency is “inactive”.

For `CCCCCCCCCCCC(C)=O`, which Potency is on record?
Its Potency is “inactive”.

Which Potency does the source give for `CCc1ccc(CC)cc1` here?
The Potency was “inactive”.

For `O=C1c2ccccc2C(=O)N1CO`, which Potency is on record?
Its Potency is “inactive”.

Which Potency does the source give for `CNCCc1ccccn1` here?
Its Potency is “inactive”.

With `CC1=C(O)C(=O)CO1` as the molecule, how does the Potency read?
Its Potency is “inactive”.

For `CC(C)(C)OC=O`, which Potency is on record?
Its Potency is “inactive”.

With `CC(C)(C)c1ccc(C(=O)CCCCl)cc1` as the molecule, how does the Potency read?
The Potency was “inactive”.

With `CCCCS` as the molecule, how does the Potency read?
The Potency was “inactive”.

For `CC(C)(C)NCC(O)COc1cccc2c1CCC(=O)N2` (stereo not given), which Potency is on record?
Its Potency is “inactive”.

Which Potency does the source give for `C/C(=N\O)c1ccc(OCC(=O)N2CCCCC2)cc1` here?
The Potency was “inactive”.

Which Potency does the source give for `CCCCCC(CC)OC(=O)CCCOc1ccc(Cl)cc1Cl` (stereo not given) here?
The Potency was “inactive”.

Which activation does the source give for `C[C@@H]1CC[C@@]2(OC1)O[C@H]1C[C@H]3[C@@H]4CC[C@H]5C[C@@H](O)CC[C@]5(C)[C@H]4CC(=O)[C@]3(C)[C@H]1[C@@H]2C` here?
The activation was 3.05% [at 6.95 µM].

For `O=C(O)CCC(=O)Nc1ccc(S(=O)(=O)Nc2nccs2)cc1`, which Potency is on record?
Its Potency is “inactive”.

Which Potency does the source give for `Cc1ccc(S(=O)(=O)NC(=O)NN2CC3CCCC3C2)cc1` (stereo not given) here?
Its Potency is “inactive”.

Which Potency does the source give for `CCc1ncc(C)[nH]1` here?
Its Potency is “inactive”.

Which Potency does the source give for `NNC(=O)CCCCC(=O)NN` here?
The Potency was “inactive”.

With `CC(C)(Sc1cc(C(C)(C)C)c(O)c(C(C)(C)C)c1)Sc1cc(C(C)(C)C)c(O)c(C(C)(C)C)c1` as the molecule, how does the Potency read?
The Potency was “inactive”.

Which Potency does the source give for `CCC(C)SSC(C)CC` (stereo not given) here?
The Potency was “inactive”.

Which Potency does the source give for `COc1ccc(Cl)cc1C` here?
Its Potency is “inactive”.
